Assay results published in the supplement of paper PMC11417369.
± gives the standard deviation of the averaged measurements. The full ranking holds about 25,000 sequences; the median of “ln(normalized median fluorescence intensity)” is about 8.9, and the highest 2% start at about 10. The full list was thinned out, with the highest values kept by preference.

What follows are sequences tested on PfAP2-LT AP2 domain (GST-tagged) (assay: gcPBM binding intensity (ln(normalized median fluorescence intensity)); higher = stronger DNA binding).
How it was run: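 An Agilent 4 × 180k array carrying primer-extended double-stranded 36-bp intergenic genomic probes and negative controls received GST-tagged P. falciparum DNA-binding domains expressed in E. coli, about 25 μg on average, for 1 h. The binding buffer contained 1× PBS, 1% milk, 0.2 mg/ml BSA, 0.5% salmon testes DNA and 0.03% Triton X-100. Binding intensity is the top Masliner-normalised natural-log median intensity across replicate spots of either probe orientation, read after Alexa488 anti-GST antibody staining and a 488 nm scan.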

Point of comparison: “AAAAAAAAAAAAAAAACACACATATATATATAATAT [CACACA_site1159]”, “gcPBM binding intensity (ln)” value 8.96 ± 0.42. Against it:
- AAAAAATTATATAATAATAGAACTATACATTTTATT [GTGCAC_negctrl_site645] — within error, 8.44 ± 0.47
- TACAATAAGGATAAGTGTACATATGTGCATACATAT [XGTACX_site7188] — the same, 8.96 ± 0.35
- TATTATTATTTTTTATGTACTAACGACAAAAATATT [XGTACX_site252] — within error, 8.48 ± 0.4
- AATATTTTTATATATATACACACTTACATATATATA [CACACA_site3609] — within error, 8.91 ± 0.4
- TTTTTTTTTTTGTGGGTGCGTTTATAAAAACAGGAA — within error, 8.42 ± 0.33
- GGAACGTTCATATTTCCACACACAAAAAATAAATAT [CACACA_site9101] — within error, 9.31 ± 0.57
- TTACACAAGGATAAAAACATATGTATGATTATATAT [CACACA_negctrl_site654] — within error, 8.89 ± 0.47
- ATAGCTTTTATTTAAAGTACAAAAAGGATGTTGAAA [XGTACX_site3810] — within error, 8.46 ± 0.44
- TTTTTTAAGTAATGAAATGATTTTCTTATAGAATAA [GTGCAC_negctrl_site395] — lower, 7.96 ± 0.36
- AAAAAACAATTTGTGTGTACACATGATACGTTCGAT [XGTACX_site4112] — within error, 9.39 ± 0.28
- TCTCATAGGAAACACACACACACACCCACATATATA [CACACA_site1738] — higher, 10.1 ± 0.11
- CGCACTAAAAAACACACACACACACCCATATATATA [CACACA_site4152] — higher, 10.2 ± 0.29
- TTTCCCATAGGAAAAACACACATATATTATATATAA [CACACA_site1981] — within error, 8.57 ± 0.4
- TTAAAAAAAAAACACACACACATACCCATATATATA [CACACA_site5768] — higher, 9.825 ± 0.021
- AACATATAAAAATGTGCACACACACCCATATATATA [CACACA_site1525] — higher, 9.79 ± 0.3
- TCTCATAGTAAACACACACACACACCCACATATATA [CACACA_site5034] — higher, 9.97 ± 0.071
- AATAAAATATAATAATTAATATATATATATATATAA [GTGCAC_negctrl_site457] — within error, 8.65 ± 0.45
- ACACACAATACAAAAGTGCATATAATAATTAATCAT — within error, 9.34 ± 0.46
- TTATAATATATATGTGGTACTTATTTATTTATTTAT [XGTACX_site7572] — within error, 8.72 ± 0.49
- AACAAATTAATTCTAGTGCAGGACGTATTTGTGTAC [GTGCAC_site9907] — within error, 8.88 ± 0.36
- AACATACACATATACACACACACATATATACATATA [CACACA_site1093] — higher, 9.89 ± 0.23
- AAAAAAAAAAAAAACACACATACATACATACATATA [CACACA_site4121] — within error, 9.13 ± 0.38
- AAAAAAAAAAAACACACACACATATATATATATATA [CACACA_site732] — higher, 10.4 ± 0.19
- AAAAAAAAAAAAAAAACACACACATATATATATATA [CACACA_site8571] — higher, 9.72 ± 0.29
- AAAAAAAAAAAAAACACACACATATATATAATATAT [CACACA_site3172] — within error, 9.37 ± 0.41
- AAAAAAAAAAAACATACACACATACATACATATATA [CACACA_site8222] — within error, 9.26 ± 0.35
- AACACACACATATATATATATATATATATATATATA [GTGCAC_negctrl_site573] — higher, 10.5 ± 0.13
- AAAAAAACACACACATATATATATATATATATATAT [GTGCAC_negctrl_site498] — higher, 10.2 ± 0.16
- CATATATAAAAAAACACACACATATATATATATATA [CACACA_site1195] — higher, 9.82 ± 0.042
- AAAAAAAAAAAAAACACACACATATATATATATATA [CACACA_site1891] — higher, 10.1 ± 0.37
- AAAAAAAAAAAAAAAACACACACATATATATAATAT [CACACA_site9038] — within error, 9.3 ± 0.41
- ACACATATATATATATATATATATATATATATATAT [CACACA_negctrl_site1766] — higher, 9.935 ± 0.035
- ATATTATATTATATAACACACATTTTTCATAACACT [CACACA_site407] — within error, 8.95 ± 0.34
- TATTAATTTTTATACGCATGTGTATAGTAATATATA [TGCATGCA_site1010] — within error, 8.66 ± 0.37
- TTTATAAACAAATGAACACACAAACATATTTATATA [CACACA_site7478] — within error, 8.86 ± 0.42
- TATGAATATCTATACACACACATATATATACTCACT [CACACA_site1597] — within error, 9.39 ± 0.36
- ATACGAAGTACGTACACACACTTATATGTTACTAAA [CACACA_site7812] — within error, 9.26 ± 0.33
- CAATACTATTATTATAGTACGTATAAAATTATATAT [XGTACX_site4950] — within error, 8.71 ± 0.49
- TATTTTATCATTTGCACACGCACACCGACATAAAAA [CACACA_site4348] — within error, 9.26 ± 0.28
- AAAAGTATATATTCAGTGCATAGTCTTTAAATATAA [GTGCAC_site9522] — within error, 8.7 ± 0.38
- AAAAAAAAAAAAAAAACACACATATATATATATATA [CACACA_site2436] — higher, 10.095 ± 0.0071
- AAAAAAAAAACATACACACATACATACATATATATT [CACACA_site949] — within error, 9.28 ± 0.27
- AAAAAATATTGAAGTACACACATTATGAACTTTTTT [CACACA_site1733] — within error, 8.78 ± 0.42
- AAAGAATACATATATTGTACATATATATATACCGTT [XGTACX_site6250] — within error, 9.02 ± 0.45
- TATGTTTTTACGTGTGTGCACTTTGTAGAGATAAGT — within error, 9.06 ± 0.38
- ATGTAGATAAAACGTGTGCACATGTTTTTTGTTATT — higher, 10.3 ± 0.2
- TTTTTTTTTTTTTGTGCATGTAGATTTATTGTTATA [TGCATGCA_site582] — within error, 8.79 ± 0.39
